Results filed as inconclusive are left out. Values without a mark were called inactive. Calls of active or inactive are those of the source. Calls follow the shape of the dose curve; as a rule, active = well fitted inhibition curve with a large enough effect; inconclusive = small, poorly fitted or top-dose-only effect; inactive = flat fitted curve, though single readings scatter.
% is scaled to controls: 0 for no effect and ±100 for the full control effect.

The nature of this experiment: P-glycoprotein substrates identified in KB-8-5-11 adenocarcinoma cell line, qHTS therapeutic library screen (AID 1346987). Also: nearly all actives have a fitted effect of over 65% in size. The note with it: KB-8-5-11 (P-gp overexpressing) viability, CellTiter-Glo, 72 h; series mostly up to 44.5 µM; activity change, negative = cytotoxicity: at the top concentration. The procedure, abridged:
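P-gp-mediated resistance screen: KB-8-5-11 cells treated 72 h with compounds in dose-response. CellTiter-Glo viability.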
A general note: Quantitative high-throughput screening tests each substance at several concentrations.
Take `CC(=O)NC(Cc1ccccc1)C(=O)O` (stereo not given): the Potency entry is “inactive”. For the compound `CS(=O)(=O)c1ccc([C@@H](O)[C@@H](CF)NC(=O)C(Cl)Cl)cc1`, the “activity change, negative = cytotoxicity” value is -8.35%. As for `Nc1nc2c(ncn2CCC(CO)CO)c(=O)[nH]1`, the Potency entry is “inactive”. Still for that read-out and setting: next, `Cc1cccc(Nc2cc(Cl)nc(SCC(=O)O)n2)c1C`: “inactive”. With `CC(C)(C)NCC(O)COc1ccc(NC(=O)NC2CCCCC2)cc1` (stereo not given), the “activity change, negative = cytotoxicity” value is 5.63%. Still for that read-out and setting: next, `O=C1NS(=O)(=O)c2ccccc21`: 15.5%.

In the case of `O=C(O)c1ccccn1`, the “activity change, negative = cytotoxicity” value was 0.0488%. For `CC(C)(O)c1ccccc1CC[C@@H](SCC1(CC(=O)O)CC1)c1cccc(/C=C/c2ccc3ccc(Cl)cc3n2)c1`, the Potency result was “inactive”. Same read-out and setting: next, `COc1ccccc1O`: “inactive”. Turning to `Cc1c(Cl)cccc1Nc1ccccc1C(=O)O`, the “activity change, negative = cytotoxicity” value is -42.8%. On the same count and under the same terms, next, `N[C@@H](CSSC[C@H](N)C(=O)O)C(=O)O`: 9.63%; `CCCCCCCCCCCCOS(=O)(=O)O`: -2.7%.

As to `C[C@@H]1CN(c2c(F)c(F)c3c(=O)c(C(=O)O)cn(C4CC4)c3c2F)C[C@H](C)N1`, the Potency result was “inactive”. Turning to `O=C1O[C@H](CO)[C@@H](O)[C@H](O)[C@H]1O`, the “activity change, negative = cytotoxicity” value was 4.28%.

Consider `CC(=O)Nc1ccc(/C=N/NC(N)=S)cc1`, for which the Potency entry was “inactive”. For the compound `O=C(O)CC(O)C(=O)O` (stereo not given), the “activity change, negative = cytotoxicity” value was -7.29%.

For `C[C@@H]1CC[C@@]2(OC1)O[C@H]1C[C@H]3[C@@H]4CC[C@H]5C[C@@H](O)CC[C@]5(C)[C@H]4CC(=O)[C@]3(C)[C@H]1[C@@H]2C`, the “activity change, negative = cytotoxicity” value is -1.22% [at 17.3 µM]. Consider `N[C@H]1C(O)O[C@H](CO)[C@@H](O)[C@@H]1O` (stereo not given in full), for which the “activity change, negative = cytotoxicity” value is -2.51%.

Turning to `C[C@H](N)[C@H](O)c1cccc(O)c1`, the “activity change, negative = cytotoxicity” value is 7.66% [at 17.3 µM]. As for `CCCCN1CCCC[C@H]1C(=O)Nc1c(C)cccc1C`, the Potency entry was “inactive”.

The values are drawn from PubChem BioAssay (NCATS).
